# Assay results as given in PubChem BioAssay AID1671192 (National Center for Advancing Translational Sciences (NCATS), 2021).
# Inconclusive results are not listed. Unmarked numbers belong to inactive results. The call rests on the fitted dose curve; in most records, active means well fitted curve in the direction sought with a large enough effect; inconclusive means small, poorly fitted or top-dose-only effect, or another doubt; inactive means no such curve, though single readings can be large or run the other way.
# Target: Polyunsaturated fatty acid lipoxygenase ALOX15 (Homo sapiens) (UniProt P16050)
# Test: Counterscreen qHTS for inhibitors of human arachidonate 12S-lipoxygenase (ALOX12): ALOX15 Assay; further: 0% is about no effect
# Conditions: purified ALOX15 enzyme activity; series mostly up to 110 µM; activity change, negative = inhibition: at the top concentration
# Summary of the method: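 Purified human ALOX15 (15hLO-1) at 40 nM in 25 mM HEPES, 0.01% Triton X-100, pH 7.5, preincubated with compound 15 min at RT. Then 50 uM arachidonic acid for 30 min; hydroperoxide detected by Fe-xylenol orange as the 573/405 nm absorbance ratio.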
# Chain of Polyunsaturated fatty acid lipoxygenase ALOX15 (Homo sapiens) (P16050 whole entry, looked up): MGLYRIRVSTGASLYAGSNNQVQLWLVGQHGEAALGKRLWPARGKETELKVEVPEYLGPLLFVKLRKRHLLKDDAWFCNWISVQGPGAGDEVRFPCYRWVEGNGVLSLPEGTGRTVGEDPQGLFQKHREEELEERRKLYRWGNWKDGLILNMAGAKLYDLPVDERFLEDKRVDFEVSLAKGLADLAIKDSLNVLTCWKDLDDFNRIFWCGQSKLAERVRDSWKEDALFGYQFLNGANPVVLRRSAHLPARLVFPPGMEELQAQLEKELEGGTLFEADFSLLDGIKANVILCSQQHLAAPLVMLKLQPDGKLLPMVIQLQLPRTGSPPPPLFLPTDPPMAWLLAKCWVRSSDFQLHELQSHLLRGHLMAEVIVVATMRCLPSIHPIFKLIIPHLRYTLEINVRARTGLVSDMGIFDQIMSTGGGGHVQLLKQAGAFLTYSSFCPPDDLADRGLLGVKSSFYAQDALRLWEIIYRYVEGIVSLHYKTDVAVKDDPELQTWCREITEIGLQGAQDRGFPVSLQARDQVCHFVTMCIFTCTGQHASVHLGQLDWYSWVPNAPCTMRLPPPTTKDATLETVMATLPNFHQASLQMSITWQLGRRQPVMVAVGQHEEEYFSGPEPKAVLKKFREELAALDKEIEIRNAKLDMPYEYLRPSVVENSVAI
row,Structure (SMILES),"activity change, negative = inhibition"
1,NCCC(=O)N1CCCC2(Cc3ccccc3CN2C(=O)c2ccccc2)C1 (centres undefined),-7.74%
2,CCCN1CCC2(Cc3ccccc3CN(C(=O)CCCC(=O)O)C2)C1 (centres undefined),-22.9%
3,O=C1Nc2ccccc2CN(CC2CCCCC2)C12CCNCC2,-14.5%
4,O=C1c2ccccc2CN1C1CCN(Cc2ccsc2)CC1,-5.25% [at 146 µM]
5,CNCc1ccccc1Cl,-2.81% [at 233 µM]
6,CC(=O)NCCC(=O)N1Cc2ccccc2CC2(CCCN(CC3CCNC3)C2)C1 (centres undefined),3.5%
7,Cc1ccc(-c2cccc(CN3CCCC(c4nc5ccc(F)cc5c(=O)[nH]4)C3)c2)c(C)c1 (centres undefined),131%
8,COc1ccc(-c2cc(C(=O)NCC(C)C)c3c(C)nn(-c4ccccc4)c3n2)cc1,-25.2%
9,CN1CCC(C(=O)N2CCCC3(Cc4ccccc4CN3C(=O)c3ccccc3)C2)CC1 (centres undefined),-14.8%
10,CCCC(=O)N1Cc2ccccc2CC2(CCN(Cc3ccccc3)CC2)C1,-9.59%
11,CC(C)[S+](=O)([O-])N1CCN(c2ccc(Cl)nn2)C(=O)C1,-25.2% [at 146 µM]
12,O=c1n(-c2ccc(Cl)cc2)nc2n1CCN([S+](=O)([O-])c1ccccc1)C2,-12.1%
13,COc1cc(OC(F)(F)F)ccc1C(=O)NCc1nnc2n1C(C(=O)O)CC2 (centres undefined),-7.17%
14,COc1ccc(C(=O)N2CCOC3(CCN(C(=O)CN)CC3)C2)cc1,-8.06%
15,O=C(N1CCCCC1)N1CCCC1c1nnc2n1CCNC2 (centres undefined),-11.3%
16,CN1CC(=O)N(C2CCNC2)Cc2c1ncnc2N1CCC(N2CCCCC2)CC1 (centres undefined),-8.21%
17,CN1CCN(CC2(N)CCCCC2)CC1,-3.46% [at 233 µM]
18,Cc1cc(C(=O)N2CCOCC2)c2c(C3CCNCC3)noc2n1,-7.21% [at 146 µM]
19,CN1CC(=O)N(C2CCCNCC2)Cc2c1ncnc2N1CCCC(F)C1 (centres undefined),2.56%
